Test results: PubChem BioAssay (Tox21)
Several values for one entry are separate records, joined by “and”; a condition that tells them apart may be missing. Identical values can stand only once. Results filed as inconclusive are left out. Unmarked numbers belong to inactive results. Activity calls are given as the source filed them. Calls follow the shape of the dose curve; as a rule, active = well fitted inhibition curve with a large enough effect in the repeat runs; inconclusive = weak or mixed curves; inactive = no such curve, though single readings can be large or run the other way.

biological target: Cytochrome P450 1A2 (Homo sapiens) (UniProt P05177); assay: Cytochrome P450 Family 1 Subfamily A Member 2 (CYP1A2) small molecule antagonists: luciferase reporter qHTS assay (AID 1671199); settings: P450-Glo CYP1A2 enzyme, luciferin luminescence, 1 h; series mostly up to 115 µM; activity change, negative = inhibition: at the top concentration; also: nearly all actives have a fitted effect of over 50% in size
Procedure, shortened: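 Room-temperature CYP1A2 reaction with proluciferin substrate: compounds added from DMSO, 10 min preincubation, NADPH regeneration for 1 h. Luciferin detection reagent then added; luminescence recorded as RLU.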
% is scaled to controls: 0 for no effect and ±100 for the full control effect; potency is read from the fitted curve at half-maximal effect.

Sequence of Cytochrome P450 1A2 (Homo sapiens) (P05177 whole entry, looked up): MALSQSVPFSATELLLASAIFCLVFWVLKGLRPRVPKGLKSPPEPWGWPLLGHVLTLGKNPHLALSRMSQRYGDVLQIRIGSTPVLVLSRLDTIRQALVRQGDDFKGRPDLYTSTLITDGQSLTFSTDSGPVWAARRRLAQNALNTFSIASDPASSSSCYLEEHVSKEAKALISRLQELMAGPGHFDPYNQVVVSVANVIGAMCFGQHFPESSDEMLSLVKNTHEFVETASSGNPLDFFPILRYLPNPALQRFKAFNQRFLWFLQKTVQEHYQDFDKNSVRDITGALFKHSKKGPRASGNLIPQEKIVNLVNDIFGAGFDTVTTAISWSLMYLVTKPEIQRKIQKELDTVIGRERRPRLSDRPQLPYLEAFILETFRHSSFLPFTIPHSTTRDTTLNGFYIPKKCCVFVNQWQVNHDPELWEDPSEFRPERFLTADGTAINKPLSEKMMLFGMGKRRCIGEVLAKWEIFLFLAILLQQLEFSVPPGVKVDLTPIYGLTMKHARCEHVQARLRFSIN

Compound | activity change, negative = inhibition | Potency
CO[Si](CCC1CCC2OC2C1)(OC)OC (configuration not stated) | -5.58% | 
Cc1cc2c(C(C)C)c(O)c(O)c(C=O)c2c(O)c1-c1c(C)cc2c(C(C)C)c(O)c(O)c(C=O)c2c1O | 2.28% [at 53 µM] | 
CCCC(CC)CCCCCCCN (configuration not stated) |  | 5.15 µM (active)
N[C@@H](CSSC[C@H](N)C(=O)O)C(=O)O | -15.1% [at 0.435 µM] | 
Brc1ccccn1 | -19.6% | 
CN(Cc1cc(Br)cc(Br)c1N)C1CCCCC1 |  | 32.3 µM (active)
CCCCCCOc1ccc(O)cc1 |  | 39.9 µM (active)
C=C1C(C)(C)[C@@]2(Cl)C(Cl)[C@]1(Cl)C(Cl)(Cl)C2(Cl)Cl (some centres not stated) |  | 39.2 µM (active)
NC(=O)C(=O)N/N=C/c1ccc([N+](=O)[O-])o1 | -27.5% [at 53 µM] | 
CC1CCCCC1 |  | 63.3 µM (active)
O=C1Nc2ccc(Cl)cc2[C@@](C#CC2CC2)(C(F)(F)F)O1 |  | 17.4 µM (active)
Nc1ccc2cc3ccc(N)cc3nc2c1 |  | 564 nM (active) and 1.82 µM (active)
Clc1cc(Cl)c(-c2c(Cl)c(Cl)cc(Cl)c2Cl)cc1Cl | 10.7% [at 53 µM] | 
S=P(N1CC1)(N1CC1)N1CC1 |  | 57.7 µM (active)
O=C1NCN(c2ccccc2)C12CCN(CCCC(c1ccc(F)cc1)c1ccc(F)cc1)CC2 | -0.241% [at 53 µM] | 
O=C(O)CC(=O)O |  | 63.4 µM (active)
CCCC(=O)OCC(COC(=O)CCC)OC(=O)CCC |  | 28.3 µM (active)
CCO[Si](C)(C)OCC | -13% | 
NC(=O)c1ccccc1N |  | 31.9 µM (active)
CC1CCCNC1 (configuration not stated) | -15.9% | 
CC(C)C(=O)OCc1ccccc1 | -2.98% | 
O=S(=O)(O)c1cc(S(=O)(=O)O)c2ccc3c(S(=O)(=O)O)cc(S(=O)(=O)O)c4ccc1c2c43 | -17.6% [at 23.6 µM] | 
